Values joined by “and” are separate entries in the source; they are usually repeats but may differ in a detail not shown here. Equal values may be shown once. Some compounds were tested as several samples or in several runs, with calls that do not always agree. Active and inactive are the calls of the source. How the source made its calls: active means hit-call score of the fitted dose curve at least 0.9, where 1 is the maximum; inactive means score below 0.9.
Legend:
[1] = read-out: Interleukin-8 (IL8), CXCL8 (gene 3576); assay: BSK_KF3CT_IL8: BioMAP Diversity Plus: KF3CT Assay for Interleukin-8 (IL8) Biomarker Activity (AID 2284254); details: primary human keratinocytes with fibroblasts
In short: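 Human keratinocyte/foreskin fibroblast co-culture dosed 24 h; IL-8 measured by ELISA relative to DMSO. Parallel cultures stained with SRB for total protein to flag cytotoxicity.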

[2] = read-out: Macrophage Inflammatory Protein-1 Alpha (MIP1a), CCL3 (gene 6348); assay: BSK_IMphg_MIP1a: BioMAP Diversity Plus: IMphg Assay for Macrophage Inflammatory Protein-1 Alpha (MIP1a) Biomarker Activity (AID 2284255); details: primary human endothelial cells with macrophages
In short: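 MIP-1a protein levels were quantified by ELISA after 24 h treatment of human endothelial cell–macrophage co-cultures, compared with DMSO. Parallel cultures were fixed with TCA and stained with 0.1% SRB to gauge overt cytotoxicity.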

CD69, CD69 (gene 969) = assay: BSK_IMphg_CD69: BioMAP Diversity Plus: IMphg Assay for CD69 Biomarker Activity (AID 2284257); details: primary human endothelial cells with macrophages
In short: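 Readout is ELISA for CD69 in primary human venular endothelial cell/macrophage co-culture, taken at 24 h post-dosing. SRB staining of parallel cultures gauged overt cytotoxicity; signal increase versus DMSO defined activity.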

[3] = read-out: Eotaxin 3, CCL26 (gene 10344); assay: BSK_BF4T_Eotaxin3: BioMAP Diversity Plus: BF4T Assay for Eotaxin 3 Biomarker Activity (AID 2284258); details: primary human bronchial epithelial cells with fibroblasts
In short: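 ELISA measurement of Eotaxin-3 after 24 h chemical exposure in a bronchial epithelial/dermal fibroblast co-culture, with DMSO as baseline. Parallel SRB staining (0.1% SRB after 10% TCA fixation, 560 nm) flagged overt cytotoxicity.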

[4] = read-out: Intercellular Adhesion Molecule 1 (ICAM1), ICAM1 (gene 3383); assay: BSK_BF4T_ICAM1: BioMAP Diversity Plus: BF4T Assay for Intercellular Adhesion Molecule 1 (ICAM1) Biomarker Activity (AID 2284260); details: primary human bronchial epithelial cells with fibroblasts
In short: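 ICAM-1 levels measured by ELISA after 24 h chemical treatment of bronchial epithelial cell/dermal fibroblast co-cultures, read against DMSO baseline. Overt cytotoxicity checked in parallel cultures by sulforhodamine B staining.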

[5] = read-out: Interleukin-8 (IL8), CXCL8 (gene 3576); assay: BSK_MyoF_IL8: BioMAP Diversity Plus: MyoF Assay for Interleukin-8 (IL8) Biomarker Activity (AID 2284261); details: primary human lung fibroblasts
In short: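 Human lung fibroblast (MyoF system) cultures dosed for 24 h, then IL-8 measured by ELISA. Response taken relative to DMSO; parallel SRB total-protein staining for cytotoxicity.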

CD90, THY1 (gene 7070) = assay: BSK_BF4T_CD90: BioMAP Diversity Plus: BF4T Assay for CD90 Biomarker Activity (AID 2284262); details: primary human bronchial epithelial cells with fibroblasts
In short: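 CD90 levels by ELISA after 24 h treatment of human bronchial epithelial cell/dermal fibroblast cultures, analysed versus DMSO. Overt cytotoxicity checked in parallel cultures by sulforhodamine B staining.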

[6] = read-out: Interleukin-8 (IL8), CXCL8 (gene 3576); assay: BSK_BF4T_IL8: BioMAP Diversity Plus: BF4T Assay for Interleukin-8 (IL8) Biomarker Activity (AID 2284263); details: primary human bronchial epithelial cells with fibroblasts
In short: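 Human bronchial epithelial cells with dermal fibroblasts co-culture; IL-8 measured by ELISA 24 hours after dosing, fitted vs DMSO. Cytotoxicity tracked in parallel cultures by SRB total-protein staining.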

[7] = read-out: Interleukin-1 alpha (IL1a), IL1A (gene 3552); assay: BSK_BF4T_IL1a: BioMAP Diversity Plus: BF4T Assay for Interleukin-1 alpha (IL1a) Biomarker Activity (AID 2284264); details: primary human bronchial epithelial cells with fibroblasts
In short: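 ELISA read-out of IL-1α from bronchial epithelial cell/dermal fibroblast co-cultures 24 h after compound addition. Increases scored against DMSO negative control. Cytotoxicity monitored by sulforhodamine B staining of parallel cultures.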

Decorin, DCN (gene 1634) = assay: BSK_MyoF_Decorin: BioMAP Diversity Plus: MyoF Assay for Decorin Biomarker Activity (AID 2284265); details: primary human lung fibroblasts
In short: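 Human lung fibroblast cultures were dosed for 24 h, and decorin was then measured by ELISA. Parallel cultures were stained with sulforhodamine B for total protein as a cytotoxicity check. Gain of signal was fitted relative to DMSO.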

KRT18 (gene 3875) = assay: BSK_BF4T_Keratin818: BioMAP Diversity Plus: BF4T Assay for Keratin 818 Biomarker Activity (AID 2284266); details: primary human bronchial epithelial cells with fibroblasts
In short: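 Keratin 8/18 levels quantified by ELISA after 24 h chemical treatment of bronchial epithelial cell/dermal fibroblast co-cultures, fitted in positive direction relative to DMSO. Parallel SRB staining tracks overt cytotoxicity.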

[8] = BSK_MyoF_SRB: Viability Assessment in the BioMAP Diversity Plus: MyoF Assay (AID 2284267); details: primary human lung fibroblasts;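 further: total protein by SRB absorbance in parallel cultures as cytotoxicity measure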
In short: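 Lung fibroblast cultures, 24 h post-dose; fix 10% TCA, stain 0.1% SRB, read 560 nm. Signal = total protein as cytotoxicity measure; fitted relative to DMSO negative control.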

[9] = read-out: Matrix Metallopeptidase 1 (MMP1), MMP1 (gene 4312); assay: BSK_MyoF_MMP1: BioMAP Diversity Plus: MyoF Assay for Matrix Metallopeptidase 1 (MMP1) Biomarker Activity (AID 2284268); details: primary human lung fibroblasts
In short: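 Human lung fibroblast primary cells; MMP1 measured by ELISA 24 h after dosing, fitted in the positive direction relative to DMSO. Parallel SRB staining (0.1%, after 10% TCA fixation, 560 nm) assesses overt cytotoxicity.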

[10] = read-out: TIMP metallopeptidase inhibitor 1 (TIMP1), TIMP1 (gene 7076); assay: BSK_MyoF_TIMP1: BioMAP Diversity Plus: MyoF Assay for TIMP metallopeptidase inhibitor 1 (TIMP1) Biomarker Activity (AID 2284269); details: primary human lung fibroblasts
In short: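 Primary human lung fibroblasts, MyoF multiplex system; chemical exposure 24 h; TIMP-1 by ELISA; positive fitting direction vs DMSO control.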

[11] = read-out: Matrix Metallopeptidase 1 (MMP1), MMP1 (gene 4312); assay: BSK_BF4T_MMP1: BioMAP Diversity Plus: BF4T Assay for Matrix Metallopeptidase 1 (MMP1) Biomarker Activity (AID 2284270); details: primary human bronchial epithelial cells with fibroblasts
In short: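 MMP-1 quantified by ELISA in primary human bronchial epithelial/dermal fibroblast co-cultures, 24 hours post-dosing, with DMSO as baseline; parallel sulforhodamine B staining (560 nm) tracks overt cytotoxicity.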

[12] = read-out: Matrix Metallopeptidase 3 (MMP3), MMP3 (gene 4314); assay: BSK_BF4T_MMP3: BioMAP Diversity Plus: BF4T Assay for Matrix Metallopeptidase 3 (MMP3) Biomarker Activity (AID 2284271); details: primary human bronchial epithelial cells with fibroblasts
In short: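 MMP-3 level read by ELISA after 24 h chemical exposure of bronchial epithelial cell/dermal fibroblast co-cultures, fitted upward relative to DMSO. Parallel cultures stained with 0.1% SRB after TCA fixation gauge overt cytotoxicity.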

[13] = read-out: Tissue plasminogen activator (tPA), PLAT (gene 5327); assay: BSK_BF4T_tPA: BioMAP Diversity Plus: BF4T Assay for Tissue plasminogen activator (tPA) Biomarker Activity (AID 2284272); details: primary human bronchial epithelial cells with fibroblasts
In short: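 tPA level quantified by ELISA at 24 h post-treatment in bronchial epithelial/dermal fibroblast co-cultures, gain of signal scored against DMSO baseline. Parallel cultures stained with 0.1% SRB (560 nm) to flag overt cytotoxicity.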

[14] = read-out: Plasminogen Activator Inhibitor-1 (PAI1), SERPINE1 (gene 5054); assay: BSK_BF4T_PAI1: BioMAP Diversity Plus: BF4T Assay for Plasminogen Activator Inhibitor-1 (PAI1) Biomarker Activity (AID 2284273); details: primary human bronchial epithelial cells with fibroblasts
In short: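 PAI-1 levels quantified by ELISA 24 h post-dosing in bronchial epithelial cell plus dermal fibroblast cultures. Signal gain referenced to DMSO baseline. Sulforhodamine B total-protein staining of parallel wells checked cytotoxicity.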

[15] = read-out: Plasminogen activator inhibitor-1 (PAI1), SERPINE1 (gene 5054); assay: BSK_MyoF_PAI1: BioMAP Diversity Plus: MyoF Assay for Plasminogen activator inhibitor-1 (PAI1) Biomarker Activity (AID 2284256); details: primary human lung fibroblasts
In short: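 Primary human lung fibroblasts treated with chemical for 24 h; PAI-1 levels quantified by ELISA relative to DMSO. Cytotoxicity was assessed in parallel cultures by SRB total-protein staining (0.1% SRB after 10% TCA fixation, 560 nm).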

Measured: AC50

O=C(O)C(F)(F)C(F)(F)C(F)(F)C(=O)O
not listed: [15]
inactive: all other assays above

O=C(O)C(F)(F)C(F)(F)C(F)(F)C(F)(F)C(F)(F)C(F)(F)C(F)F
active: [1] 17.2 µM
inactive: [1] | [2] | [15] | CD69, CD69 (gene 969) | [3] | [4] | [5] | CD90, THY1 (gene 7070) | [6] | [7] | Decorin, DCN (gene 1634) | KRT18 (gene 3875) | [9] | [10] | [11] | [12] | [13] | [14]

O=C(Cl)C(F)(F)C(F)(F)C(F)(F)C(F)(F)C(F)(F)C(F)(F)C(F)(F)F
inactive: [1] | [2] | [15] | CD69, CD69 (gene 969) | [3] | [4] | [5] | CD90, THY1 (gene 7070) | [6] | [7] | Decorin, DCN (gene 1634) | KRT18 (gene 3875) | [9] | [10] | [11] | [12] | [13] | [14]
active: [2] 237 nM | [11] 19.9 µM

C=CC(=O)OCC(F)(F)C(F)(F)C(F)(F)COC(=O)C=C
active: [1] 14.7 µM and 14.9 µM | [2] 47.1 µM and 48 µM | CD69, CD69 (gene 969) 54.8 µM and 44 µM | [3] 14.8 µM and 17 µM | [4] 7.12 µM and 9.76 µM | [5] 16.5 µM and 14.3 µM | CD90, THY1 (gene 7070) 8.59 µM | [6] 10.8 µM | [7] 40.5 µM and 41.3 µM | Decorin, DCN (gene 1634) 12.2 µM and 9.13 µM | KRT18 (gene 3875) 45.3 µM and 51.1 µM | [8] 10.6 µM | [10] 16.9 µM and 13.9 µM | [11] 50.2 µM | [13] 8.12 µM | [14] 20.7 µM and 23.4 µM
inactive: CD90, THY1 (gene 7070) | [6] | [9] | [11] | [12]

CCN(CCO)S(=O)(=O)C(F)(F)C(F)(F)C(F)(F)C(F)(F)C(F)(F)C(F)(F)C(F)(F)C(F)(F)F
inactive: [1] | CD69, CD69 (gene 969) | [3] | [4] | [5] | CD90, THY1 (gene 7070) | [6] | [7] | Decorin, DCN (gene 1634) | KRT18 (gene 3875) | [10] | [11] | [12] | [13] | [14]
active: [1] 5.61 µM | [2] 1.54 µM and 12.7 µM | CD69, CD69 (gene 969) 6.74 µM | Decorin, DCN (gene 1634) 19.4 µM | [9] 7.69 µM and 8.4 µM | [10] 30 µM | [12] 24 µM | [13] 13.6 µM

Source: PubChem BioAssay (EPA / NIEHS)
